hNpr1 antagonist = blocks ANP-stimulated signaling of human Npr1 receptor | HEK293 hNpr1 GloSensor cGMP, ANP-stimulated luminescence | Potency, µM (top dose mostly 46.3 µM), for the others: top-dose activity change, negative = inhibition, usual class: inhibitors | actives 1.6% (n = 76,000); calls by dose curve; note: nearly all actives have a fitted effect of over 60% in size
Target sequence (P16066 whole entry, looked up): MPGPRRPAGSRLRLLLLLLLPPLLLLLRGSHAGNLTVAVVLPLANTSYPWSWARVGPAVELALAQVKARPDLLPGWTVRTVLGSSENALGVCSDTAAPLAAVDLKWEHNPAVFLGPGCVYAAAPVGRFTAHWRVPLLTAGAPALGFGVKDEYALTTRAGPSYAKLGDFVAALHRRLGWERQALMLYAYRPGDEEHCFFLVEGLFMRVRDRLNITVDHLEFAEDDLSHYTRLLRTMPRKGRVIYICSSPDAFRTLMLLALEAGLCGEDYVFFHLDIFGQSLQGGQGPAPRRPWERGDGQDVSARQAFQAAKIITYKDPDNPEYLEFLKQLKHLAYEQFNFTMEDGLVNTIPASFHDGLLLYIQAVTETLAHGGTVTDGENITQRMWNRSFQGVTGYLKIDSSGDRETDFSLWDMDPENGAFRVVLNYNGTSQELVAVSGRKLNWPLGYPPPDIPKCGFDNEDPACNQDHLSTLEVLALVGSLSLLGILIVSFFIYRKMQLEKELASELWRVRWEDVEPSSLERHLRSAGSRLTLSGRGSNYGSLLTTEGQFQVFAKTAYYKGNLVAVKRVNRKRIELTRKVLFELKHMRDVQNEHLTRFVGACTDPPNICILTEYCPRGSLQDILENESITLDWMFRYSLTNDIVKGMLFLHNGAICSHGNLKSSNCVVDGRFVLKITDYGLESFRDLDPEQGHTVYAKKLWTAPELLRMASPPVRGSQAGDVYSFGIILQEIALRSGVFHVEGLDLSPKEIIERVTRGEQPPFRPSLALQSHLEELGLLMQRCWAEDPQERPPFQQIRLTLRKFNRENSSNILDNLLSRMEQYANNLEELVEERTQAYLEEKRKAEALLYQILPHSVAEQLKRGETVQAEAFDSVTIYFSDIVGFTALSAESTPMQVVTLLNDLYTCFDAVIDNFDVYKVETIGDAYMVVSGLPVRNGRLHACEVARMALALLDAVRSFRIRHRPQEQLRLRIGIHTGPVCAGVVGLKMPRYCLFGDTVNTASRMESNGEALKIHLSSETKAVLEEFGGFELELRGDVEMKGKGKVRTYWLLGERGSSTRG
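HEK293 cells stably expressing human Npr1 and cGMP GloSensor pGS-40F, loaded 2 h with 2% GloSensor reagent, given compound 30 min at room temperature. Luminescence read before and 20 min after 0.1 nM hNppA.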
GPT2 inhibitor = inhibitors of human GPT2 alanine aminotransferase. Recombinant GPT2, coupled pyruvate oxidase/HRP Amplex Red fluorescence. Potency, µM (titrated, usually from 57.7 µM), for inactives: at the top dose activity change, negative = inhibition, hits mostly inhibitors. actives 0.25% (n = 100,000). AID 1671188; note: nearly all actives have a fitted effect of over 60% in size
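Inhibition is scored from Amplex Red fluorescence generated when pyruvate oxidase and HRP act on pyruvate released by GPT2. Reactions contain 10ng/uL enzyme, 250uM a-KG and 2mM L-alanine and run 30 min at room temperature.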
HEK cytotox = cytotoxic compounds in HEK 293 cells. HEK 293 viability, ATP luminescence (CellTiter-Glo), 48-72 h. AID 1345083. Potency, µM (titrated, usually from 115 µM), without a hit: top-dose activity change, negative = cytotoxicity, hits mostly inhibitors. actives 6.6% (n = 94,000); note: nearly all actives have a fitted effect of over 60% in size
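Cells seeded first (HEK 293, 250 cells/well), then compound added by pintool. Incubation ran 48 or 72 hr at 37 degree Celsius. CellTiter-Glo was added and luminescence imaged after 10 min at room temperature.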
FLuc inh = blocks purified firefly luciferase enzyme activity | P08659 | actives 2.5% (n = 76,000) | Potency, µM (titrated, usually from 115 µM), hits mostly inhibitors | purified P. pyralis luciferase, luminescence, biochemical | AID 1347043; note: nearly all actives have a fitted effect of over 65% in size
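Luminescence read by CCD imaging after purified firefly luciferase (10nM final) was added to substrate buffer holding 10uM D-luciferin and 10uM ATP, pH 7.5, pre-dosed with compound.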
NIH3T3 tox = cytotoxic compounds in NIH 3T3 cells | NIH 3T3 viability, CellTiter-Glo ATP luminescence, 48-72 h | Potency, µM (top dose mostly 96.7 µM), without a hit: at the highest dose activity change, negative = cytotoxicity, most hits filed as inhibitors | actives 4.3% (n = 94,000) | AID 1345082; note: nearly all actives have a fitted effect of over 55% in size
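NIH 3T3 cells at 400 cells/well received 23 nL of compound by pintool and were incubated 48 or 72 h at 37 °C. Viability was read as ATP-coupled CellTiter-Glo luminescence.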
The depositor's hits bear a star; i = inactive; ? = inconclusive; . = no result shown; [ ] = another dose, or the depositor's remark. A selection: hits, their analogues and other compounds. The true share with any hit is near 10%. Unless noted, calls come from the whole dose curve; as a rule, active = well fitted curve in the direction sought with a large enough effect; inconclusive = small, poorly fitted or top-dose-only effect, or another doubt; inactive = no such curve, though single readings can be large; an effect the other way counts as inactive or inconclusive. % is set by controls: 0 for no effect and ±100 for the full control effect; potency is the fitted concentration of half-maximal effect.

SMILES | hNpr1 antagonist | GPT2 inhibitor | HEK cytotox | FLuc inh | NIH3T3 tox
Cc1cccn2c(CC(=O)N3CCn4nc(CO)cc4C3)cnc12 | -1.9% | 3.5% | 0.1% | i | -1.7%
CC1=NS(=O)(=O)N(C)C=C1C(=O)OCc1noc(-c2ccccc2Cl)n1 | 11.2µM* | i | ? | ? | ?
O=C1NC2(CCN(Cc3ccccc3C(F)(F)F)CC2)COc2ccccc21 | 0.0% | i | -2.6% | i | i
Cn1cc(CN2C[C@@H]3C[C@H]2C(=O)N(CC2CC2)c2ccccc2O3)c2ccccc21 | -9.3%[70.6 µM] | ? | ? | i | 100µM*
CN1C(=O)C(CC(=O)NCc2cccnc2-n2ccnc2)N(C)C1=O (stereo not given) | -3.5% | ? | 3.1% | i | 5.0%
COc1cccc(C(=O)N2CCN(c3ccc4ncc(-c5cccc(C(F)(F)F)c5)n4n3)CC2)c1 | . | . | ? | . | 11.2µM*
CCOCCC(=O)N1CCCC(c2nnc(CN3CCCC3)n2C)C1 (stereo not given) | -3.2% | 0.5% | 1.8% | i | -7.4%
CCOC(=O)C1CCCN(C(=O)C2CC(c3ccccc3)CN(C(=O)c3cccc(F)c3)C2)C1 (stereo not given) | 2.8% | -6.7% | ? | i | ?
CNC(=O)c1cc(-c2ccccc2O)cc2c1OCCN2Cc1cccnc1 | -19.7%[70.6 µM] | -0.6%[88.5 µM] | -21.9%[172 µM] | i | ?
CC(=O)Nc1ccc(CN2CCN3C(=O)N(Cc4ccc(C)cc4)C[C@H]3C2)cc1 | -25.6%[70.6 µM] | -0.7%[88.5 µM] | 79.4µM* | i | -6.3%[174 µM]
CC1(COc2cccnc2)COc2ccc(C(=O)Nc3ccc4[nH]ccc4c3)cc2N1 (stereo not given) | -13.4%[70.6 µM] | 4.8%[88.5 µM] | ? | 39.8µM* | 89.1µM*
COCCCNC(=O)[C@@H]1Cc2cn(Cc3nccn3C)c3cccc(c23)[C@H](CC(C)C)N1 | -2.6%[70.6 µM] | ? | ? | i | -40.7%[174 µM]
Cc1ccc(Nc2ccnc(N3CCC(NC(=O)Cc4cccc(Cl)c4)CC3)n2)cc1 | . | i | 25.1µM* | . | 17.8µM*
Cc1nc(-c2c3n(c(=O)n(Cc4ccccc4)c2=O)CCCCC3)no1 | 0.0% | i | 4.8% | i | -13.7%
O=C(c1ccc(F)cc1F)N1CCN(c2cc(-c3ccccc3)[nH]n2)CC1 | -1.6% | -4.8% | ? | i | -26.6%
CC(C)(C)NC(=O)C[C@@H]1CCNC[C@@H]1Cc1cc(CC2CCCCC2)on1 | 6.6%[70.6 µM] | -10.2%[88.5 µM] | 44.7µM* | i | 35.5µM*
O=c1[nH]ccn1C1CCN(Cc2cccc3ccccc23)CC1 | 0.5%[70.6 µM] | i | -28.9%[172 µM] | i | -21.4%[138 µM]
CCCCCNC(=O)CCN(CC)C(=O)c1cc(C)oc1C | -15.0% | ? | ? | i | ?
COc1ccccc1-c1ccc(C(=O)N2CCC(C(=O)NCCSC)CC2)cc1 | . | i | ? | . | ?
Cn1nc(C(=O)N2CCCN(c3cc(-c4ccccc4)[nH]n3)CC2)c2ccccc21 | -2.2% | ? | 28.2µM* | i | ?
O=C1NC2(CCN(C(=O)c3ccc(Cl)cc3)CC2)Oc2ccccc21 | . | 1.5% | -13.0% | . | -25.0%
CC(C)CC1NC(=O)C2CC3(O)c4ccccc4NC3N2C1=O (stereo not given) | . | i | . | . | .
CCCCCNC(=O)C1CCCN(Cc2cccc(-c3ccsc3)c2)C1 (stereo not given) | . | . | 31.6µM* | . | 35.5µM*
CN1CCCCC(CC(=O)Nc2ccc(OC(F)(F)F)cc2)C1=O (stereo not given) | -1.5% | i | -17.5% | i | 0.5%
CCCn1cc(CNC(=O)c2cc3c(s2)CCC(C)C3)cn1 (stereo not given) | ? | -10.5% | ? | 31.6µM* | ?
SMILES | hNpr1 antagonist | GPT2 inhibitor | HEK cytotox | FLuc inh | NIH3T3 tox
COc1cccc(C(=O)N2CC(=O)N(CCOc3ccccc3)CC(O)C2)c1 (stereo not given) | . | . | ? | . | -24.9%
CC1=C[C@@H](CNCc2cccnc2)[C@H](C(C)C)C[C@H]1Cc1nnc(-c2ccccc2)o1 | -14.3%[70.6 µM] | 1.0%[88.5 µM] | 79.4µM* | i | ?
O=C1[C@H]2CN(Cc3ccc(F)c(Cl)c3)C[C@H]2C(=O)N1Cc1ccc2c(c1)OCO2 | -18.4% | -1.7% | 35.5µM* | i | ?
Cc1ccc(Nc2ccnc(N3CCCN([S+](=O)([O-])c4cccs4)C3)n2)cc1 | . | 0.5% | 25.1µM* | . | ?
Cc1cc(NC(=O)CN2C(=O)NC(c3ccc(Cl)cc3)C3=C2COC3=O)ccc1Br (stereo not given) | -24.7% | i | ? | i | 25.1µM*
CC(C)N1CC[C@H](c2nc3ccc(C(F)(F)F)cc3[nH]2)C1 | 5.0%[70.6 µM] | -2.0%[88.5 µM] | ? | 22.4µM* | -24.7%[174 µM]
O=C1Nc2ccc(-c3ccccc3)cc2C(=O)N2CC[C@H](NS(=O)(=O)c3cccs3)[C@@H]12 | -14.4% | -27.1% | ? | i | 20µM*
NCC(=O)N1CCCCCCNC(=O)CC1c1ccccc1 (stereo not given) | 3.2% | 4.9% | 0.1% | i | 4.2%
c1ccc(-c2cn3c(n2)CO[C@@H](CNCc2ccc4ccccc4n2)C3)cc1 | -6.8%[70.6 µM] | 4.9%[88.5 µM] | ? | i | ?
CCCCNC(=O)CCCN1C(=O)COc2ccc(C(C)(C)CC)cc21 | -0.9% | -16.4% | 44.7µM* | i | ?
CC(=O)NC1CCCc2c1[nH]c1ccc(F)cc21 (stereo not given) | -1.4% | i | ? | i | -11.8%
Cc1cn2nc(C(=O)NCCCc3ccccc3)cc2c(N2CCSCC2)n1 | 7.7% | i | ? | i | ?
O=C(Cc1c[nH]c2ncc(-c3ccccc3)cc12)Nc1ccc(N2CCOCC2)cc1 | -23.4%[70.6 µM] | -4.4%[88.5 µM] | 63.1µM* | i | 25.1µM*
c1ccc(CN2CCC[C@H]2c2nc(-c3ccnc(N4CCOCC4)c3)no2)nc1 | -5.9%[70.6 µM] | i | ? | i | 35.5µM*
C[C@@H]1C(=O)O[C@H]2[C@H]1CC[C@@]1(C)Cc3sc(Nc4ccc(C(=O)O)cc4)nc3[C@@H](C)[C@H]21 | 12.6µM* | ? | -6.8%[172 µM] | 1µM* | 0.0%[138 µM]
CC(C)CNC(=O)N1CCC(N2CC3CC(C2)[C@H]2CCCC(=O)N2C3)CC1 (stereo not given in full) | -0.3% | 3.6% | -4.2% | i | i
COc1cccc([S+](=O)([O-])NC[C@@H]2CC[C@H]3C[C@@H]2C3(C)C)c1 | 8.5%[70.6 µM] | -10.1%[88.5 µM] | 100µM* | i | ?
COc1ccccc1C(=O)N1CCC2(CC1)OC(=O)N(Cc1csc(C)n1)C2(C)c1ccccc1 (stereo not given) | -1.2% | 2.2% | -6.7% | i | ?
